# Shown are actives, neighbours in structure and some others; about 19% of the full set was active somewhere.
# DT40 TDP1 CPT – qHTS for Inhibitors of human tyrosyl-DNA phosphodiesterase 1 (TDP1): qHTS in cells in presence of CPT | 420,000 tested, 12% active | Potency, µM (doses to about 46.2 µM), inactives show at the top dose activity change, negative = growth inhibition, actives largely listed as inhibitors | chicken DT40 Tdp1-/-;hTDP1 cells + 20 nM CPT, ATP luminescence, 48 h; further: potency means the concentration at half of the fitted maximal effect; nearly all actives have a fitted effect of over 55% in size
#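 Cell growth measured by CellTiter-Glo luminescence after a minimum 48 h, 37 C compound exposure with 20 nM CPT in Tdp1-knockout DT40 cells stably expressing hTDP1, seeded 400/well; qHTS titration format.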
# IL-1B inflam inh – qHTS for Inhibitors of Inflammasome Signaling: IL-1-beta AlphaLISA Primary Screen. THP-1 LPS/ATP IL-1B secretion, AlphaLISA, 16 h; active compounds read low. activity change, % at 57.5 µM. 360,000 tested, 4.7% active. AID 743279, 2014; in the data active means activity change below about -50%; inconclusive means mostly about -30% to -49%
#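 THP-1 cells pretreated 1 hr with compounds (up to 57.5 uM final), then stimulated with LPS (250 ng/mL final) plus ATP (1.25 mM final); secreted IL-1B measured by AlphaLISA after 16 hr, decreased signal indicating inhibition.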
# HT1080 IDH1KD tx – qHTS for induction of synthetic lethality in tumor cells producing 2HG: qHTS for the HT-1080-IDH1KD cell line | HT-1080 IDH1 knockdown viability, ATP luminescence, 48 h | Potency, µM (titrated, usually from 46.1 µM), inactives show at the highest dose activity, negative = toxicity, most hits filed as cytotoxic | 360,000 tested, 2% active | AID 686971, 2013;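 further: potency means the concentration at half of the fitted maximal effect; 0% = DMSO wells and -100% = cell-free medium wells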
#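 CellTiter-Glo luminescence after 48 h compound exposure at 37 degrees C of IDH1-knockdown HT-1080 cells in 5% FBS RPMI. %Activity scaled between DMSO wells and cell-free media wells, with curves fitted and assigned curve classes.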
# HT1080-NT tox – qHTS for induction of synthetic lethality in tumor cells producing 2HG: qHTS for the HT-1080-NT fibrosarcoma cell line. HT-1080-NT fibrosarcoma viability, CellTiter-Glo ATP luminescence, 48 h. Potency, µM (series often up to 46.1 µM), without a hit: at the highest dose activity, negative = less viability, usual class: cytotoxic. 360,000 tested, 1.6% active;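 further: NT is the 2HG producing partner of a matched IDH1 knockdown line; potency means the concentration at half of the fitted maximal effect; 0% = DMSO-treated cells and -100% = media-only wells without cells; nearly all actives have a fitted effect of over 55% in size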
#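 Toxicity toward the 2HG-producing NT line was scored as %Activity, normalised to DMSO and no-cell wells, from CellTiter-Glo luminescence after 48 hours' treatment.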
# DT40 TDP1 no CPT – qHTS for Inhibitors of human tyrosyl-DNA phosphodiesterase 1 (TDP1): qHTS in cells in absence of CPT. 420,000 tested, 15% active. Potency, µM (top dose mostly 46.2 µM), for the others: at the highest dose activity change, negative = growth inhibition, actives largely listed as inhibitors. DT40 Tdp1-/- hTDP1 cells, no CPT, ATP luminescence, 48 h. AID 686978, 2013; further: potency means the concentration at half of the fitted maximal effect; nearly all actives have a fitted effect of over 55% in size
#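 A cellular qHTS used chicken DT40 cells lacking endogenous Tdp1 but carrying stably transfected human TDP1. Compounds were applied without camptothecin, and cell growth kinetics were judged by ATP-dependent luminescence after ≥48 hr.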
# Starred values were filed as active, the others as inactive; i = inactive; ? = inconclusive; · = not tested or not shown; [ ] = dose if it differs, or a comment. Unless noted, the call rests on the fitted dose curve; in most records, active means well fitted curve in the direction sought with a large enough effect; inconclusive means small, poorly fitted or top-dose-only effect, or another doubt; inactive means no such curve, though single readings can be large; an effect the other way counts as inactive or inconclusive. Unless noted, on the % scale 0 is the no-effect control and ±100 the full control effect.
SMILES,DT40 TDP1 CPT,IL-1B inflam inh,HT1080 IDH1KD tx,HT1080-NT tox,DT40 TDP1 no CPT
CCN(CC)C(=O)C1=C(C)N(Cc2ccc(OC)cc2)C(=O)C(CC(=O)NC(c2ccccc2)c2ccccc2)C1 (stereo not given),-3.5%,?,-2.5%,-11.5%,?
Cc1ccc(NC(=O)CSc2nnc(-c3ccncc3)o2)cc1C,9.3%,-0.4,-7.1%,3.5%,0.0%
COc1ccc(NC(=O)c2cccc(S(=O)(=O)N3CCCCCC3)c2)cc1,?,-11.4,?,?,14.6µM*
COc1ccc(S(=O)Cc2ccc(C(=O)NCc3cccc(OC)c3)o2)cc1 (stereo not given),-25.7%,-10.5,-1.3%,0.0%,0.4%
O=C(CN1N=C(c2ccc(Cl)cc2)CCC1=O)NCc1ccc(F)cc1,-18.1%,·,·,·,?
COC(=O)c1nnn(CC(=O)NC(=O)Nc2ccccc2)c1C(=O)OC,12.2%,-70.1*,1.3%,5.8%,-16.3%
C=CCc1cc(C=O)cc(OC)c1OCc1ccc(Cl)cc1,?,15.3,-12.7%,-27.4%,18.4µM*
COc1ccc(-c2ccc(NS(=O)(=O)c3cc([N+](=O)[O-])ccc3C)cc2)nn1,5.3%,23.3,-24.8%,-22.2%,-14.5%
COc1ccc(C(=O)N/N=C/c2cc3ccccc3[nH]c2=S)cc1,1.46µM*,7.8,?,-25.4%,1.46µM*
CCOc1ccc(-c2ccc(NS(=O)(=O)c3cc(C)c(C)cc3C)cc2)nn1,23.1µM*,·,·,·,18.4µM*
CC1(C(=O)NS(=O)(=O)Cc2ccccc2C(F)(F)F)CCN1C(=O)c1ccco1 (stereo not given),4.1%,10.8,26.9%,0.9%,3.5%
C[C@@H]1CN([C@@H](C)CO)C(=O)CCCn2nncc2CO[C@H]1CN(C)S(=O)(=O)c1ccccc1F,-1.4%,13.2,0.6%,18.2%,4.6%
C=CCN(C(=O)c1csnn1)C(C(=O)NC1CCCC1)c1ccccc1F (stereo not given),-5.2%,1.9,6.2%,4.5%,-21.1%
CCc1c(C)sc(NC(=O)CN2CCN(C(=O)c3ccco3)CC2)c1C(=O)OC,18.4µM*,-78.7*,?,?,?
COc1ccc(-c2cc3nc(C)cc(N4CCN(C(=O)c5cccnc5)CC4)n3n2)cc1,?,-18.8,-2.0%,-0.5%,23.1µM*
CCOC(=O)c1c(NC(=O)Cc2cccs2)sc(C(=O)N2CCCCC2)c1C,?,-9.4,-12.1%,-3.3%,9.2µM*
Cc1ccc(C)c(Cn2c(=O)n(Cc3ccc4c(c3)OCO4)c(=O)c3oc4ccccc4c32)c1,-6.3%,·,·,·,-12.7%
CCC(c1nnnn1CCc1ccccc1)N(Cc1ccco1)Cc1cc2cc(C)cc(C)c2[nH]c1=O (stereo not given),18.4µM*,-52.8*,-20.3%,-21.3%,23.1µM*
CCOc1cc2c(cc1O)C(=NOC)CC1C2CCC2(C)C(O)CCC12 (stereo not given),0.92µM*,-18.7,1.46µM*,1.64µM*,0.82µM*
Cn1c(-c2ccncc2)nc2cc(C(=O)N3CCCC3c3nccs3)cc(NC(=O)C3CCC3)c21 (stereo not given),-12.5%[9.04 µM],·,·,·,-15.3%
CCOc1ccc(NC(=O)CN2CCC(n3cnc4cc(F)ccc43)CC2)cc1,-15.5%,-5.3,-16.8%,-8.7%,?
COc1ccccc1CNC(=O)COC(=O)c1ccc(Cl)c(N)c1,19.1%,-10.3,-4.4%,-3.8%,1.2%
CCNCc1ccc(OCc2ccccc2F)c(OC)c1,-27.3%,-25.1,-11.7%,-12.1%,?
COc1cccc(-n2c(SCC(=O)N3CCc4ccccc43)nc3c([nH]c4ccccc43)c2=O)c1,7.31µM*,·,·,·,10.3µM*
COc1ccc(-n2c(C)nc3c(cnn3-c3ccc(Cl)cc3)c2=O)cc1,?,-13.4,?,-24.3%,?
SMILES,DT40 TDP1 CPT,IL-1B inflam inh,HT1080 IDH1KD tx,HT1080-NT tox,DT40 TDP1 no CPT
CC(C)(C)N(Cc1ccccc1)C(=O)COC(=O)CSc1ccc([N+](=O)[O-])cc1,?,9.7,-3.4%,9.0%,?
CCOC(=O)C1=CCN(S(=O)(=O)c2ccc(C)cc2)C1c1cccc(F)c1 (stereo not given),?,-7.0,-4.5%,-2.3%,23.1µM*
CCc1cccc(NC(=O)CCCn2c(=O)[nH]c3ccsc3c2=O)c1,7.5%,10.4,8.5%,-1.2%,0.9%
COc1ccc(-n2c(SCC(N)=O)nc3sc4c(c3c2=O)CCC4)cc1,-8.1%,41.1,-2.0%,-7.6%,-17.0%
CC1(C)O[C@@H]1COc1c2ccoc2cc2oc(=O)ccc12,11.6µM*,-2.0,4.0%,2.8%,18.4µM*
O=C(Nc1cccc(-c2nc3ncccc3o2)c1)c1ccccc1,?,70.0,15.4%,23.5%,11.6µM*
Cc1ccccc1C(=O)Nc1ccc(C(=O)N/N=C/c2ccc(O)cc2)cc1,?,-98.6*,?,8.2µM*,?
Cc1[nH]c2ccccc2c1/C=C/c1c[nH]c2ccccc12,?,·,·,·,11.2µM*
COc1cc(-c2ccno2)ccc1S(=O)(=O)N1CCN(c2ccc(C(C)=O)cc2)CC1,?,·,·,·,14.6µM*
CCOc1ccc(-n2c(-c3ccco3)nc3c(cnn3-c3ccc(C)cc3)c2=O)cc1,?,40.0,-1.9%,10.2%,?
COc1ccccc1NC(=O)CN1CCCCCC1,9.0%,38.7,-10.2%,-2.4%,-23.3%
COc1ccc2[nH]cc(C(=O)NCCc3ccccc3)c(=O)c2c1,-26.3%,-9.3,-0.4%,-6.4%,18.4µM*
COc1cccc(N2CCN(C(=O)c3ccc(OC)c(S(=O)(=O)NC4CC4)c3)CC2)c1,?,14.9,-11.6%,-19.1%,16.4µM*
Cc1nc(-c2ccc(C(=O)Nc3cccc(F)c3)cc2)cs1,-27.7%,-23.5,?,?,?
CCC(C(=O)NCCCN1CCN(C)CC1)n1nc(C)n2c(cc3occc32)c1=O (stereo not given),-12.3%,4.7,17.2%,5.5%,33.8%
Cc1sc(NC(=O)c2ccccc2)c(C(c2ccccn2)N2CCN(CCO)CC2)c1C (stereo not given),10.3µM*,-12.0,-28.5%,-23.3%,9.2µM*
CCOc1ccc(C(=O)NCC(c2ccc3c(c2)OCO3)N2CCN(C)CC2)cc1 (stereo not given),0.1%,·,·,·,0.6%
Cn1nccc1/C=C(/C#N)S(=O)(=O)c1ccccc1,23.1µM*,4.3,9.2%,3.0%,?
